# Reference: the supplement of paper PMC8728848
# About 410 targets per protein were measured; listed, in parts, are those with the strongest signals and a random draw of the rest.
# Key:
# Assay in all cases: glycan array binding signal (z-score within array); higher = stronger binding
# Conditions in all cases: glycan notation: IUPAC condensed, linker removed
# [1] = target: Fuc(a1-2)Gal(b1-3)GalNAc(a1-3)[Fuc(a1-2)]Gal(b1-4)Glc
# How it was run: (§1)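 Arrays were curated from the Consortium for Functional Glycomics database, 3228 in total, and kept only where the protein sequence was available. Binding is expressed as a within-array Z-score. This score was averaged across arrays of the same protein sequence at different concentrations or buffers and across linkers, and negative values can be read as non-binding.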
# [2] = target: Fuc(a1-2)Gal(b1-3)GalNAc(b1-4)[Neu5Ac(a2-3)]Gal(b1-4)Glc
# How it was run: as §1
# [3] = target: Fuc(a1-2)Gal(b1-3)GlcNAc(b1-3)[Neu5Ac(a2-6)Gal(b1-4)GlcNAc(b1-6)]Gal(b1-4)Glc
# How it was run: as §1
# [4] = target: Fuc(a1-2)Gal(b1-4)GlcNAc
# How it was run: as §1
# [5] = target: Fuc(a1-2)[Gal(a1-3)]Gal(b1-3)GlcNAc(b1-6)GalNAc
# How it was run: as §1
# [6] = target: Fuc(a1-2)[Gal(a1-4)]Gal(b1-4)GlcNAc
# How it was run: as §1
# [7] = target: Fuc(a1-2)[GalNAc(a1-3)]Gal(b1-3)GlcNAc(b1-6)GalNAc
# How it was run: as §1
# [8] = target: Fuc(a1-2)[GalNAc(a1-3)]Gal(b1-4)GlcNAc
# How it was run: as §1
# [9] = target: Fuc(a1-2)[GalNAc(a1-3)]Gal(b1-4)GlcNAc(b1-3)Gal(b1-4)GlcNAc
# How it was run: as §1
# [10] = target: Fuc(a1-2)[GalNAc(a1-3)]Gal(b1-4)GlcNAc(b1-6)GalNAc
# How it was run: as §1
# [11] = target: Gal(a1-3)Gal(b1-3)GlcNAc
# How it was run: as §1
# [12] = target: Gal(a1-3)Gal(b1-3)[Fuc(a1-4)]GlcNAc(b1-2)Man(a1-3)[Gal(a1-3)Gal(b1-3)[Fuc(a1-4)]GlcNAc(b1-2)Man(a1-6)]Man(b1-4)GlcNAc(b1-4)GlcNAc
# How it was run: as §1
# [13] = target: Gal(a1-3)Gal(b1-4)[Fuc(a1-3)]GlcNAc(b1-2)Man(a1-3)[Gal(a1-3)Gal(b1-4)[Fuc(a1-3)]GlcNAc(b1-2)Man(a1-6)]Man(b1-4)GlcNAc(b1-4)GlcNAc
# How it was run: as §1
# [14] = target: Gal(a1-4)Gal(b1-4)GlcNAc(b1-2)Man(a1-3)[Gal(a1-4)Gal(b1-4)GlcNAc(b1-2)Man(a1-6)]Man(b1-4)GlcNAc(b1-4)GlcNAc
# How it was run: as §1
# [15] = target: Gal(b1-3)GlcNAc(a1-6)Gal(b1-4)GlcNAc
# How it was run: as §1
# [16] = target: Gal(b1-3)GlcNAc(b1-2)Man(a1-3)[Gal(b1-3)GlcNAc(b1-2)Man(a1-6)]Man(b1-4)GlcNAc(b1-4)[Fuc(a1-6)]GlcNAc
# How it was run: as §1
# [17] = target: Gal(b1-3)GlcNAc(b1-3)Gal(b1-4)[Fuc(a1-3)]GlcNAc
# How it was run: as §1
# [18] = target: Gal(b1-3)[Fuc(a1-4)]GlcNAc(b1-2)Man
# How it was run: as §1
# [19] = target: Gal(b1-4)GlcNAc(b1-2)Man(a1-3)Man(b1-4)GlcNAc(b1-4)GlcNAc
# How it was run: as §1
# [20] = target: Gal(b1-4)GlcNAc(b1-2)[Gal(b1-4)GlcNAc(b1-4)]Man(a1-3)[GlcNAc(b1-4)][Gal(b1-4)GlcNAc(b1-2)Man(a1-6)]Man(b1-4)GlcNAc(b1-4)GlcNAc
# How it was run: as §1
# [21] = target: Gal(b1-4)GlcNAc(b1-3)Gal(b1-3)GalNAc
# How it was run: as §1
# [22] = target: Gal(b1-4)GlcNAc(b1-3)Gal(b1-4)GlcNAc(b1-2)Man(a1-3)[Gal(b1-4)GlcNAc(b1-3)Gal(b1-4)GlcNAc(b1-2)Man(a1-6)]Man(b1-4)GlcNAc(b1-4)[Fuc(a1-6)]GlcNAc
# How it was run: as §1
# [23] = target: Gal(b1-4)GlcNAc(b1-3)Gal(b1-4)GlcNAc(b1-2)[Gal(b1-4)GlcNAc(b1-3)Gal(b1-4)GlcNAc(b1-6)]Man(a1-6)[Gal(b1-4)GlcNAc(b1-3)Gal(b1-4)GlcNAc(b1-2)Man(a1-3)]Man(b1-4)GlcNAc(b1-4)GlcNAc
# How it was run: as §1
# [24] = target: Gal(b1-4)GlcNAc(b1-3)Gal(b1-4)GlcNAc(b1-3)Gal(b1-4)GlcNAc(b1-2)[Gal(b1-4)GlcNAc(b1-3)Gal(b1-4)GlcNAc(b1-3)Gal(b1-4)GlcNAc(b1-6)]Man(a1-6)[Gal(b1-4)GlcNAc(b1-3)Gal(b1-4)GlcNAc(b1-3)Gal(b1-4)GlcNAc(b1-2)Man(a1-3)]Man(b1-4)GlcNAc(b1-4)[Fuc(a1-6)]GlcNAc
# How it was run: as §1
# [25] = target: Gal(b1-4)GlcNAc(b1-3)Gal(b1-4)GlcNAc(b1-3)Gal(b1-4)GlcNAc(b1-3)Gal(b1-4)GlcNAc(b1-2)[Gal(b1-4)GlcNAc(b1-3)Gal(b1-4)GlcNAc(b1-3)Gal(b1-4)GlcNAc(b1-3)Gal(b1-4)GlcNAc(b1-6)]Man(a1-6)[Gal(b1-4)GlcNAc(b1-3)Gal(b1-4)GlcNAc(b1-3)Gal(b1-4)GlcNAc(b1-3)Gal(b1-4)GlcNAc(b1-2)Man(a1-3)]Man(b1-4)GlcNAc(b1-4)[Fuc(a1-6)]GlcNAc
# How it was run: as §1
# [26] = target: Gal(b1-4)GlcNAc(b1-3)Gal(b1-4)GlcNAc(b1-3)Gal(b1-4)GlcNAc(b1-3)Gal(b1-4)GlcNAc(b1-3)Gal(b1-4)GlcNAc(b1-2)Man(a1-3)[Gal(b1-4)GlcNAc(b1-3)Gal(b1-4)GlcNAc(b1-3)Gal(b1-4)GlcNAc(b1-3)Gal(b1-4)GlcNAc(b1-3)Gal(b1-4)GlcNAc(b1-2)Man(a1-6)]Man(b1-4)GlcNAc(b1-4)GlcNAc
# How it was run: as §1
# [27] = target: Gal(b1-4)GlcNAc(b1-3)Gal(b1-4)GlcNAc(b1-3)GalNAc
# How it was run: as §1
binder,measurement,setting,value
"Arath Fbox (Arabidopsis thaliana), NP_178341.1 (protein) EFTWGRKRRVKSESSPFDSFPEDCISYIISFTNPRDACVAATVSKTFESTVKSDIIWEKFLPADYESLIPPSRVFSSKKELYFSLCNDPVLFDDDKKSVWLEKASGKRCLMLSAMNLSIIWGDNPQYWQWIPIPESRFEKVAKLRDVCWFEIRGRTNTRVLSPRTRYSAYIVFKGVDKCYGFQNVAIEAAVGVVGQEPSRRLICFSEAIRRGRRNVVKPKQREDGWMEIELGEFFNDGGIMDNDEIEMSALETKQLNRKCGLIIQGIEIRPAKILAAAAASFLEQKLISEEDLNSAVDHHHHHH",glycan array binding signal (z-score),[1],-0.513
same,glycan array binding signal (z-score),[2],-0.123
same,glycan array binding signal (z-score),[3],-0.599
same,glycan array binding signal (z-score),[4],0.005
same,glycan array binding signal (z-score),[5],0.025
same,glycan array binding signal (z-score),[6],0.262
same,glycan array binding signal (z-score),[7],-0.626
same,glycan array binding signal (z-score),[8],-0.433
same,glycan array binding signal (z-score),[9],-0.64
same,glycan array binding signal (z-score),[10],-0.711
same,glycan array binding signal (z-score),[11],12
same,glycan array binding signal (z-score),[12],3.32
same,glycan array binding signal (z-score),[13],0.161
same,glycan array binding signal (z-score),[14],0.198
same,glycan array binding signal (z-score),[15],0.001
same,glycan array binding signal (z-score),[16],3.36
same,glycan array binding signal (z-score),[17],-0.717
same,glycan array binding signal (z-score),[18],2.33
same,glycan array binding signal (z-score),[19],-0.673
same,glycan array binding signal (z-score),[20],-0.348
same,glycan array binding signal (z-score),[21],-0.431
same,glycan array binding signal (z-score),[22],3.33
same,glycan array binding signal (z-score),[23],2.73
same,glycan array binding signal (z-score),[24],2.13
same,glycan array binding signal (z-score),[25],2.36
same,glycan array binding signal (z-score),[26],2.6
same,glycan array binding signal (z-score),[27],0.46
